Experimental data: the antibiotic and cytotoxicity screens of Wong et al. (2023)
The campaign covered roughly 39,000 compounds. About 3,300 (8.5%) were called active. Many of the other results were omitted from the sample, so actives are more common in it than they were.

What follows are compounds tested on HepG2 (assay: cytotoxicity call (relative viability < 0.9)). Conditions: 10 µM.

SMILES | cytotoxicity call
COc1ccc(NC(=O)Nc2ccc3c(c2)C(=O)N([C@H](C)CO)C[C@H](C)[C@H](CN(C)Cc2ccc(C(F)(F)F)cc2)OCCCC[C@@H](C)O3)cc1 | inactive
CC(C)(C)S(=O)N1Cc2cc(C(=O)N[C@@H]3CCN(Cc4ccccc4)C3)nc(-c3cccc(-c4cccc(F)c4)c3)c2[C@@H]1CCO (stereo partly drawn) | inactive
C[C@H]1CN([C@@H](C)CO)C(=O)Cc2cc(NC(=O)Nc3cccc4ccccc34)ccc2O[C@H]1CN(C)Cc1ccccc1 | inactive
C[C@H]1CN([C@@H](C)CO)C(=O)c2cc(NC(=O)Nc3ccccc3)ccc2O[C@H]1CN(C)Cc1ccc(-c2ccccc2)cc1 | inactive
C[C@@H]1CN([C@@H](C)CO)C(=O)Cc2cc(NC(=O)CCN3CCOCC3)ccc2O[C@@H]1CN(C)CC1CC1 | inactive
C[C@@H]1NC(=O)[C@@H](N)CNC(=O)[C@H]([C@H]2CCN=C(N)N2)NC(=O)/C(=C\NC(N)=O)NC(=O)[C@H](CNC(=O)C[C@@H](N)CCCN)NC1=O | inactive
CCC(=O)OC1(C(=O)CCl)C(C)CC2C3CCC4=CC(=O)C=CC4(C)C3(F)C(O)CC21C (stereo not drawn) | inactive
C[C@H]1CN([C@@H](C)CO)C(=O)c2ccccc2-c2ccccc2CO[C@@H]1CN(C)Cc1ccc(Cl)c(Cl)c1 | inactive
C[C@@H]1CN([C@H](C)CO)C(=O)c2cc(NC(=O)Nc3ccc4c(c3)OCO4)ccc2O[C@@H]1CN(C)Cc1ccc(Cl)c(Cl)c1 | inactive
C[C@@H]1CN([C@@H](C)CO)C(=O)c2c(c3ccccc3n2C)-c2ccccc2CO[C@H]1CN(C)S(C)(=O)=O | inactive
C[C@H]1CN([C@@H](C)CO)C(=O)c2cccc(NC(=O)NC3CCCCC3)c2O[C@H]1CN(C)C(=O)Nc1cccc2ccccc12 | inactive
C[C@@H]1CCCCO[C@H](CN(C)Cc2ccc(C(F)(F)F)cc2)[C@@H](C)CN([C@H](C)CO)C(=O)c2cc(NS(=O)(=O)c3cn(C)cn3)ccc2O1 | inactive
C[C@@H]1CCCCO[C@H](CN(C)S(=O)(=O)c2ccc(Cl)cc2)[C@@H](C)CN([C@@H](C)CO)C(=O)c2cc(NC(=O)Nc3cccc4ccccc34)ccc2O1 | inactive
O=C(C[C@@H]1C[C@H]2c3cc(NS(=O)(=O)c4ccc(F)cc4)ccc3O[C@H]2[C@@H](CO)O1)NCc1ccccc1F | inactive
C[C@H]1C/C(=C\N(C)C)C(=O)C1=O | active
COc1ccc([C@H]([C@@H](O)Cc2ccccc2)N(C[C@H](/C=C/c2ccccc2)CC(=O)N(C)C)[C@@H](Cc2ccccc2)C(OC)OC)cc1 | active
COc1ccc(NC(=O)Nc2ccc3c(c2)C(=O)N([C@H](C)CO)C[C@H](C)[C@H](CN(C)S(=O)(=O)c2ccc(Cl)cc2)OCCCC[C@H](C)O3)cc1 | inactive
C#Cc1cnc(OC)cn1 | inactive
COc1ccc(CN(C)C[C@@H]2OCCCC[C@H](C)Oc3ccc(NC(=O)Nc4ccc5c(c4)OCO5)cc3C(=O)N([C@H](C)CO)C[C@H]2C)cc1 | inactive
C[C@@H]1CN([C@@H](C)CO)C(=O)c2cc(NC(=O)Nc3ccc(C(F)(F)F)cc3)ccc2O[C@@H]1CN(C)S(C)(=O)=O | inactive
O=C1c2ccccc2[C@](Cc2ccccc2I)(C(=O)NCc2ccccc2)[C@H](c2ccc(CO)cc2)N1C1CCCCC1 | inactive
CCNC(=O)C=Cc1cccc(Br)c1 | active
C[C@H]1CCCCO[C@@H](CN(C)C(=O)Nc2ccccc2)[C@@H](C)CN([C@@H](C)CO)C(=O)c2cc(NS(=O)(=O)c3ccc(Cl)cc3)ccc2O1 | inactive
COc1cc(OC)nc(N=CNO)n1 | inactive
C[C@@H]1CCCCO[C@H](CN(C)CC2CCCCC2)[C@H](C)CN([C@H](C)CO)C(=O)c2cc(NC(=O)Nc3cccc4ccccc34)ccc2O1 | active

SMILES | cytotoxicity call
COC1=C(CC=C(C)C)C(=O)c2ccccc2C1=O | active
COc1ccc(NC(=O)Nc2ccc3c(c2)C(=O)N([C@H](C)CO)C[C@@H](C)[C@H](CN(C)Cc2ccc(-c4ccccc4)cc2)O3)cc1 | active
COc1ccc(S(=O)(=O)Nc2ccc3c(c2)C(=O)N([C@@H](C)CO)C[C@H](C)[C@H](CN(C)Cc2ccc(C(=O)O)cc2)OCCCC[C@@H](C)O3)cc1 | inactive
C[C@H]1CN([C@@H](C)CO)C(=O)Cc2cc(NC(=O)NC3CCCCC3)ccc2O[C@H]1CN(C)C(=O)Nc1ccc(C(F)(F)F)cc1 | inactive
O=C(N/N=C/[C@H](O)[C@@H](O)[C@H](O)[C@H](O)CO)c1ccccn1 | inactive
C[C@@H]1CCCCO[C@@H](CN(C)Cc2ccc3c(c2)OCO3)[C@H](C)CN([C@H](C)CO)C(=O)c2cc(NC(=O)Nc3ccc4c(c3)OCO4)ccc2O1 | active
CCCN(C)C[C@@H]1Oc2cc(C#Cc3ccccc3OC)ccc2S(=O)(=O)N([C@@H](C)CO)C[C@@H]1C | inactive
C[C@@H]1CCCCO[C@H](CN(C)Cc2ccccc2)[C@@H](C)CN([C@@H](C)CO)C(=O)c2cc(NC(=O)c3ccccc3)ccc2O1 | inactive
C[C@@H]1CCCCO[C@H](CN(C)C(=O)NC2CCCCC2)[C@H](C)CN([C@@H](C)CO)C(=O)c2cc(NC(=O)c3ccccc3)ccc2O1 | inactive
C[C@H](CO)N1C[C@H](C)[C@@H](CN(C)Cc2ccc(C(F)(F)F)cc2)Oc2c(NC(=O)c3ccc(-c4nccs4)cc3)cccc2C1=O | inactive
C#CC1(O)CCC2C3CCC4=CC(=O)CCC4C3CCC21CC (stereo not drawn) | inactive
C[C@@H]1CN([C@H](C)CO)S(=O)(=O)c2ccc(C#CCC3CCCC3)cc2O[C@H]1CN(C)C(=O)CN(C)C | inactive
COCC(=O)N1[C@@H]2c3ccc(C4=CCCC4)c(=O)n3C[C@@H]2[C@@H](CO)[C@@H]1C(=O)N1CCN(C)CC1 | inactive
CCOC(=O)[C@H](CCc1ccccc1)N[C@@H](C)C(=O)N1C(=O)N(C)C[C@H]1C(=O)O | inactive
Cc1noc(C)c1NC(=O)N(C)C[C@H]1Oc2c(NS(=O)(=O)c3cn(C)cn3)cccc2C(=O)N([C@H](C)CO)C[C@@H]1C | inactive
O=C(CN1CCOCC1)N[C@H]1CC[C@@H](CCNS(=O)(=O)c2ccccc2F)O[C@@H]1CO | inactive
Cc1ccc(S(=O)(=O)N[C@@H](Cc2ccccc2)C(=O)NCCn2cc(-c3cccc(/C=C/C(=O)NO)c3)nn2)cc1 | inactive
C[C@@H]1CCCCO[C@H](CN(C)CC2CCCCC2)[C@H](C)CN([C@@H](C)CO)C(=O)c2cc(NC(=O)Nc3cccc4ccccc34)ccc2O1 | active
Cc1noc(C)c1S(=O)(=O)Nc1ccc2c(c1)C(=O)N([C@H](C)CO)C[C@H](C)[C@H](CN(C)S(=O)(=O)c1ccc(Cl)cc1)O2 | inactive
C[C@@H]1CCCCO[C@@H](CN(C)C(=O)Nc2ccc3c(c2)OCO3)[C@@H](C)CN([C@@H](C)CO)C(=O)c2cc(NC(=O)CCC(F)(F)F)ccc2O1 | inactive
C[C@@H]1CCCCO[C@H](CN(C)C(=O)Nc2cccc3ccccc23)[C@H](C)CN([C@H](C)CO)C(=O)c2cc(NS(=O)(=O)c3ccc(Cl)cc3)ccc2O1 | active
CN1CCN(C(=O)C[C@H]2CC[C@@H]3[C@H](COC[C@@H](O)CN3S(=O)(=O)c3cccc(Cl)c3)O2)CC1 | inactive
O=C([O-])CCC(=O)OCC(NC(=O)C(Cl)Cl)C(O)c1ccc([N+](=O)[O-])cc1.[Na+] (stereo not drawn) | active
C[C@@H]1CN([C@H](C)CO)C(=O)c2cc(NS(=O)(=O)c3ccccc3)ccc2O[C@@H](C)CCCCO[C@@H]1CN(C)Cc1ccc(Cl)c(Cl)c1 | active
COc1ccc(CN(C)C[C@H]2OCCCC[C@@H](C)Oc3ccc(NC(=O)Nc4ccccc4)cc3C(=O)N([C@H](C)CO)C[C@H]2C)cc1 | active

SMILES | cytotoxicity call
COc1ccc2c(c1)C(=O)C(=O)N2 | inactive
C[C@@H]1CN([C@@H](C)CO)C(=O)c2cc(NC(=O)Nc3ccccc3)ccc2O[C@H]1CN(C)Cc1ccc(Oc2ccccc2)cc1 | active
C[C@@H]1CCCCO[C@@H](CN(C)Cc2ccc(Cl)c(Cl)c2)[C@H](C)CN([C@H](C)CO)C(=O)c2cc(NS(=O)(=O)c3cccs3)ccc2O1 | inactive
COc1ccc(CNC(=O)N(C)C[C@H]2OCc3ccccc3-c3c(n(C)c4ccccc34)C(=O)N([C@H](C)CO)C[C@@H]2C)cc1 | inactive
OCCC12CC3CC(CC(C3)C1)C2 | inactive
CCS(=O)(=O)N1CCC[C@]2(C(=O)NCC3CC3)CN(Cc3cnn(C)c3)C[C@H]2C1 | inactive
Cc1noc(C)c1NC(=O)Nc1ccc2c(c1)C(=O)N([C@H](C)CO)C[C@H](C)[C@@H](CN(C)C(=O)NC1CCCCC1)OCCCC[C@H](C)O2 | inactive
C[C@H]1CN([C@@H](C)CO)C(=O)c2cccc(NS(=O)(=O)c3ccc(F)cc3)c2O[C@H]1CN(C)S(C)(=O)=O | inactive
C[C@H](CO)N1C[C@H](C)[C@@H](CN(C)Cc2ccccc2)OCCCC[C@H](C)Oc2ccc(NC(=O)Nc3ccc(C(F)(F)F)cc3)cc2C1=O | active
Cc1c(Cl)cccc1Nc1ccccc1C(=O)O | inactive
COCCNC(=O)C[C@H]1C[C@H]2c3cc(NC(=O)CN(C)C)ccc3O[C@H]2[C@@H](CO)O1 | inactive
C[C@@H]1CN([C@@H](C)CO)S(=O)(=O)c2ccc(C#CC3CC3)cc2O[C@H]1CN(C)Cc1ccccc1F | inactive
C[C@@H]1CN([C@@H](C)CO)C(=O)c2cc(NC(=O)Cc3ccccc3)ccc2O[C@@H]1CN(C)Cc1ccc(Oc2ccccc2)cc1 | active
C[C@H](CO)N1C[C@H](C)[C@@H](CN(C)Cc2ccc(C(=O)Nc3ccccc3N)cc2)Oc2c(NC(=O)c3ccc(-c4nccs4)cc3)cccc2C1=O | inactive
C[C@@H]1CCCCO[C@@H](CN(C)S(=O)(=O)c2ccc(Cl)cc2)[C@H](C)CN([C@H](C)CO)C(=O)c2cc(NC(=O)CCC(F)(F)F)ccc2O1 | active
COc1cccc(S(=O)(=O)N2C[C@@H](O)COC[C@@H]3O[C@@H](CC(=O)N4CCOCC4)CC[C@H]32)c1 | inactive
COc1ccc(NC(=O)Nc2ccc3c(c2)C(=O)N([C@@H](C)CO)C[C@@H](C)[C@H](CN(C)S(=O)(=O)c2ccc(C)cc2)OCCCC[C@H](C)O3)cc1 | inactive
C[C@@H]1CN([C@H](C)CO)C(=O)Cc2cc(NC(=O)Nc3ccc4c(c3)OCO4)ccc2O[C@H]1CN(C)Cc1ccc(C(=O)Nc2ccccc2N)cc1 | inactive
COc1ccc2c3c([nH]c2c1)[C@H](CO)N(C[C@]13CCN(CC1)C(=O)c1cccnc1)C(=O)c1cccnc1 | inactive
Cc1noc(C)c1S(=O)(=O)Nc1cccc2c1O[C@H](CN(C)Cc1ccc(C(=O)O)cc1)[C@@H](C)CN([C@H](C)CO)C2=O | inactive
Cc1noc(C)c1NC(=O)Nc1cccc2c1O[C@@H](CN(C)Cc1ccc(Oc3ccccc3)cc1)[C@H](C)CN([C@@H](C)CO)C2=O | inactive
CN1CCN(C(=O)C[C@@H]2CC[C@H]3[C@@H](COc4ccc(NC(=O)C5CCOCC5)cc4C(=O)N3C)O2)CC1 | inactive
O=C1CN(c2ccccc2)C(=O)N1 | inactive
